Compound activity: PubChem, several laboratories
CYP2C19 inh: inhibitors of human CYP2C19 | P33261 | CYP2C19 Supersomes, luciferin-H EGE luminescence, 30 min | inhibition, % at 5 µM | 96,000 compounds, 21% hits | AID 778;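 active = CYP2C19 inhibition above a set limit at 5 µM in the primary screen, cut at about 50% in these data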
CYP2C9 activ: increases human cytochrome P450 2C9 activity. P11712. recombinant CYP2C9, luciferin-H conversion, luminescence; hits give high values; factor 1 = untreated enzyme, 0 = blocked. activation factor at 5 µM. 96,000 compounds, 1.4% hits. AID 1024;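 active = activation factor of 2 or more for CYP2C9 at a 5 µM dose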
Target sequence (P11712 whole entry, looked up): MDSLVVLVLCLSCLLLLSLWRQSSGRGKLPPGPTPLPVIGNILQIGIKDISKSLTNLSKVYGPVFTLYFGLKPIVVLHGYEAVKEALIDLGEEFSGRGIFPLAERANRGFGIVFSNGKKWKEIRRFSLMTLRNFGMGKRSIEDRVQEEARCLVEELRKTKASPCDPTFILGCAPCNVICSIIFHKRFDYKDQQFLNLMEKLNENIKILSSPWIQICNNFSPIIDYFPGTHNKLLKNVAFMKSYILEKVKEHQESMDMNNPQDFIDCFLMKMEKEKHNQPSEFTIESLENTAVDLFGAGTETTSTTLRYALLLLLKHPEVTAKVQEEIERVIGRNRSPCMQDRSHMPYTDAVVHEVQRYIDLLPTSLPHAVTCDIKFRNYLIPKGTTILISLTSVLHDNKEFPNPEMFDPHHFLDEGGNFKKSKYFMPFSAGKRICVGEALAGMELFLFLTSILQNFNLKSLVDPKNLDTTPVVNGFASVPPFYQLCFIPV
CYP2C19 activ: activators of human cytochrome P450 2C19. P33261. recombinant CYP2C19, luciferin-H EGE luminescence; hits give high values; 0 = fully inhibited enzyme, 1 = untreated enzyme. activation factor at 5 µM. 96,000 tested, under 10 active;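 active = activation factor of at least 2 at 5 µM in the primary screen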
CYP2C9 inhib: inhibitors of human CYP2C9 | P11712 | CYP2C9 Supersomes, luciferin-H conversion, luminescence | inhibition, % at 5 µM | 96,000 compounds, 20% hits | AID 777;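 active = blocking of liver enzyme CYP2C9 beyond about 50% at 5 µM, limit read from the data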
Measles CPE: protection of cells from measles virus | 140,000 compounds, 1.5% hits | Measles virus-infected cells, CPE protection, absorbance | AID 841 | protection (pct of control), % at 4 µM; in the data active = protection mostly above about 24%, no sharp cut-off; inactive = mostly below about 26%
Numbers stand for hits. Compounds with a hit are over-represented: about 22% of the library has one in this group of screens.

What do the screens show for `Cc1ccc2cc(/C=C3\N=C(c4ccccc4)OC3=O)c(N3CCOCC3)nc2c1`?
CYP2C19 inh: inactive; CYP2C9 activ: inactive; CYP2C19 activ: inactive; CYP2C9 inhib: inactive; Measles CPE: inactive

Results for CCc1ccccc1NC(=S)N(CCCN1CCOCC1)Cc1ccccn1 ?
Measles CPE: inactive

What do the screens show for `COc1cc(NC(=O)CS(=O)(=O)c2ccccc2)cc(OC)c1OC`?
CYP2C19 inh: 66; CYP2C9 activ: inactive; CYP2C19 activ: inactive; CYP2C9 inhib: inactive; Measles CPE: inactive

How did O=C(CCCCCn1c(=O)[nH]c2ccsc2c1=O)N1CCN(C2CCCCC2)CC1 do in these assays?
CYP2C19 inh: 55.7; CYP2C9 activ: inactive; CYP2C19 activ: inactive; CYP2C9 inhib: 72.5; Measles CPE: inactive

How did CCOC(=O)Cn1c(=NC(=O)CSC(C)=O)sc2cc(F)ccc21 do in these assays?
CYP2C19 inh: inactive; CYP2C9 activ: inactive; CYP2C19 activ: inactive; CYP2C9 inhib: inactive; Measles CPE: inactive

What do the screens show for `Cc1nn(C)c(C)c1S(=O)(=O)N(CC(=O)Nc1ccc2c(c1)OCO2)c1ccc(C(C)C)cc1`?
Measles CPE: inactive

Results for Cc1cc(C)c2c(CC(=O)NCc3ccco3)coc2c1 ?
CYP2C19 inh: 89; CYP2C9 activ: inactive; CYP2C19 activ: inactive; CYP2C9 inhib: inactive

How did Cn1ncc([N+](=O)[O-])c1C(=O)Nc1ccc(-c2nc3ccccc3[nH]2)cc1 do in these assays?
CYP2C19 inh: 62; CYP2C9 activ: inactive; CYP2C19 activ: inactive; CYP2C9 inhib: inactive; Measles CPE: inactive

Results for CCn1c(O)c(/C=N/N=C/c2ccccc2)c2ccc(C3=NNC(=O)CC3)cc21 ?
CYP2C19 inh: inactive; CYP2C9 activ: inactive; CYP2C19 activ: inactive; CYP2C9 inhib: 64; Measles CPE: inactive

How did O=C(COC(=O)c1ccccc1)NCc1ccco1 do in these assays?
CYP2C19 inh: inactive; CYP2C9 activ: inactive; CYP2C19 activ: inactive; CYP2C9 inhib: inactive; Measles CPE: 25.9

How did C=CCn1c(SCc2nc(N)nc(N(C)C)n2)nnc1-c1cccnc1 do in these assays?
CYP2C19 inh: inactive; CYP2C9 activ: inactive; CYP2C19 activ: inactive; CYP2C9 inhib: inactive; Measles CPE: 36.0

What do the screens show for `CC(=O)Nc1ccccc1-c1nc2ccccc2nc1OCC(=O)c1ccc2ccccc2c1`?
CYP2C19 inh: inactive; CYP2C9 activ: inactive; CYP2C19 activ: inactive; CYP2C9 inhib: 68; Measles CPE: inactive

What do the screens show for `O=c1oc2cc(OCc3nn[nH]n3)ccc2c2c1CCCC2`?
CYP2C19 inh: 95; CYP2C9 activ: inactive; CYP2C19 activ: inactive; CYP2C9 inhib: 96; Measles CPE: inactive

How did CCN(CC)S(=O)(=O)c1ccc(-c2nnc(SCC(=O)Nc3ccc(OC)c(OC)c3)o2)cc1 do in these assays?
CYP2C19 inh: inactive; CYP2C9 activ: inactive; CYP2C19 activ: inactive; CYP2C9 inhib: 69.7; Measles CPE: inactive

Results for CC(C)(C)OC(=O)N[C@@H](Cc1ccccc1)c1nnc(S(=O)(=O)Cc2cccc(F)c2)o1 ?
CYP2C19 inh: inactive; CYP2C9 activ: inactive; CYP2C19 activ: inactive; CYP2C9 inhib: 60; Measles CPE: inactive

How did O=C(CSc1nc2ccccc2n1Cc1ccccc1)N/N=C/c1ccco1 do in these assays?
CYP2C19 inh: 55.5; CYP2C9 activ: inactive; CYP2C19 activ: inactive; CYP2C9 inhib: inactive; Measles CPE: inactive

Results for O=S(=O)(NCC1CCCO1)c1ccc(S(=O)(=O)N(Cc2ccccn2)C2CC2)cc1 (configuration not stated) ?
Measles CPE: inactive

Results for Cc1ccc(-n2c(SCc3ccc(C#N)cc3)nnc2-c2ccccn2)cc1 ?
CYP2C19 inh: 50.5; CYP2C9 activ: inactive; CYP2C19 activ: inactive; CYP2C9 inhib: 50.8; Measles CPE: inactive

What do the screens show for `COc1cc(-c2nnc(SCC(=O)Nc3ccc4c(c3)OCCO4)o2)cc(OC)c1OC`?
CYP2C19 inh: inactive; CYP2C9 activ: inactive; CYP2C19 activ: inactive; CYP2C9 inhib: 75.3; Measles CPE: inactive

How did CN(Cc1ccccc1)C(=O)CSc1nc2ccccc2c(=O)n1Cc1ccco1 do in these assays?
CYP2C19 inh: 97; CYP2C9 activ: inactive; CYP2C19 activ: inactive; CYP2C9 inhib: 100; Measles CPE: inactive

What do the screens show for `COc1ccc(S(=O)(=O)N2CCCN(S(=O)(=O)c3ccc(OC)cc3C)CC2)c(C)c1`?
CYP2C19 inh: inactive; CYP2C9 activ: 2.1; CYP2C19 activ: inactive; CYP2C9 inhib: inactive; Measles CPE: inactive

What do the screens show for `CCOC(=O)/C=C1\Nc2ccccc2OC1=O`?
Measles CPE: inactive

What do the screens show for `CC(C)(O)[C@H](O)COc1c2occc2cc2ccc(=O)oc12`?
Measles CPE: inactive

What do the screens show for `COc1ccc(C2(O)CCN(C(=O)Cc3cccnc3)CC2)cc1`?
CYP2C19 inh: 58; CYP2C9 activ: inactive; CYP2C19 activ: inactive; CYP2C9 inhib: inactive; Measles CPE: inactive

How did CC(c1ccco1)N(C(=O)C12CC3(C)CC(C)(CC(C)(C3)C1)C2)c1ccccn1 (configuration not stated) do in these assays?
CYP2C19 inh: inactive; CYP2C9 activ: inactive; CYP2C19 activ: inactive; CYP2C9 inhib: inactive; Measles CPE: inactive

What do the screens show for `CCC(C)NC(=O)C1CCCCN1S(=O)(=O)c1ccc(F)cc1` (configuration not stated)?
CYP2C19 inh: inactive; CYP2C9 activ: inactive; CYP2C19 activ: inactive; CYP2C9 inhib: inactive; Measles CPE: inactive

What do the screens show for `CCOC(=O)c1ccc(NC(=S)NC2CCCC2)cc1`?
Measles CPE: 44

What do the screens show for `Cc1ccc(/C=C/C(=O)N2CCN(c3cccc(C(F)(F)F)c3)CC2)cc1`?
Measles CPE: inactive

What do the screens show for `O=C1N2c3ccccc3CCc3cccc(c32)C1(O)C(F)(F)F` (configuration not stated)?
CYP2C19 inh: 51.6; CYP2C9 activ: inactive; CYP2C19 activ: inactive; CYP2C9 inhib: inactive; Measles CPE: inactive

What do the screens show for `COC(=O)Nc1cccn(Cc2c(Cl)cccc2Cl)c1=O`?
CYP2C19 inh: 86.8; CYP2C9 activ: 2.5; CYP2C19 activ: inactive; CYP2C9 inhib: inactive; Measles CPE: inactive

Results for CC1CCCCN1C(=O)CSc1nc2ccccc2n1CC(=O)N1CCc2ccccc21 (configuration not stated) ?
CYP2C19 inh: 82; CYP2C9 activ: inactive; CYP2C19 activ: inactive; CYP2C9 inhib: 99; Measles CPE: inactive

What do the screens show for `C=CCNS(=O)(=O)c1sccc1/C=N/O`?
CYP2C19 inh: 60; CYP2C9 activ: inactive; CYP2C19 activ: inactive; CYP2C9 inhib: inactive; Measles CPE: inactive

Results for CCOc1ccc2[nH]c(=O)c(C(c3nnnn3C3CCCCC3)N3CCN(C)CC3)cc2c1 (configuration not stated) ?
CYP2C19 inh: inactive; CYP2C9 activ: inactive; CYP2C19 activ: inactive; CYP2C9 inhib: inactive; Measles CPE: inactive

Results for CC(=O)Nc1ccc(S(=O)(=O)N2CCN(C(=O)N3CCOCC3)CC2)cc1 ?
CYP2C19 inh: inactive; CYP2C9 activ: inactive; CYP2C19 activ: inactive; CYP2C9 inhib: inactive; Measles CPE: inactive

Results for COC(=O)CCN(C(=O)c1ccc(OC(C)=O)cc1)c1ccccn1 ?
CYP2C19 inh: inactive; CYP2C9 activ: inactive; CYP2C19 activ: inactive; CYP2C9 inhib: inactive; Measles CPE: inactive

What do the screens show for `COC(=O)C1=CN(c2cccc(C)c2)C=C(C(=O)OC)C1c1cc(OC)c(O)c([N+](=O)[O-])c1`?
CYP2C19 inh: inactive; CYP2C9 activ: inactive; CYP2C19 activ: inactive; CYP2C9 inhib: 50.7; Measles CPE: inactive
